# From PubChem BioAssay (NCI)
# Compounds without any hit were thinned out: in the full panel of roughly 79,000, 15% have a hit. Values without a mark were called inactive. Calls of active or inactive are those of the source. Cut-off read from the data, not from the text of the source: active = growth inhibition above about 70%; inactive = the rest.
# How the values were obtained:
# [1] = NCI Yeast Anticancer Drug Screen. Data for the rad52 strain (AID 147);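 note: 0% = growth of vehicle-treated control cultures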; details: S. cerevisiae rad52 mutant growth inhibition, stronger effect = higher value
# Procedure, shortened: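 Read-out: growth inhibition versus vehicle-treated controls. Cells were a DNA repair-deficient yeast strain treated with compounds.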
# [2] = NCI Yeast Anticancer Drug Screen. Data for the wt1 strain (AID 149);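 note: 0% = growth of vehicle-treated wt1 cultures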; details: S. cerevisiae wt1 strain (SPY 50644) growth inhibition, stronger effect = higher value
# Procedure, shortened: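 Each compound is tested on wt1 yeast and the loss of growth versus vehicle gives the inhibition value.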
# [3] = NCI Yeast Anticancer Drug Screen. Data for the rad50EPP+ strain (AID 151);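 note: 0% = growth of vehicle-treated control cultures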; details: S. cerevisiae rad50 mutant strain, stronger effect = higher value
# Procedure, shortened: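 Growth inhibition read against vehicle controls in rad50EPP+ yeast, a strain altered in DNA damage repair, after compound exposure.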
# [4] = NCI Yeast Anticancer Drug Screen. Data for the mgt1 strain (AID 153); details: S. cerevisiae mgt1 mutant growth inhibition, stronger effect = higher value
# Procedure, shortened: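 mgt1 yeast grown with test compound; read-out is growth inhibition versus vehicle-treated cultures.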
# [5] = NCI Yeast Anticancer Drug Screen. Data for the rad50 strain (AID 155);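 note: 0% = growth of vehicle-only cultures of the same strain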; details: S. cerevisiae rad50 strain growth inhibition, stronger effect = higher value
# Procedure, shortened: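 Vehicle-treated cultures provide the reference for the growth inhibition reported for compound-exposed, repair-deficient yeast.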
# [6] = NCI Yeast Anticancer Drug Screen. Data for the mec2-1 strain (AID 157); details: S. cerevisiae mec2-1 strain, stronger effect = higher value
# Procedure, shortened: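 Yeast mec2-1 mutant treated with compound. Readout: growth inhibition vs vehicle controls.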
# [7] = NCI Yeast Anticancer Drug Screen. Data for the rad14 strain (AID 159);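 note: 0% = growth of vehicle-treated control cultures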; details: S. cerevisiae rad14 strain growth inhibition, stronger effect = higher value
# Procedure, shortened: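 Inhibition of growth is reported for a repair-deficient yeast mutant following compound treatment, calculated relative to cultures that received vehicle.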
# [8] = NCI Yeast Anticancer Drug Screen. Data for the sgs1 mgt1 strain (AID 161);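 note: 0% = growth of cultures given vehicle only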; details: S. cerevisiae sgs1 mgt1 strain, stronger effect = higher value
# Procedure, shortened: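 Read-out: growth inhibition vs vehicle controls. Cells: mutant yeast strain deficient in DNA damage repair.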
# [9] = NCI Yeast Anticancer Drug Screen. Data for the CLN2oe strain (AID 163);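 note: 0% = growth of vehicle-only control cultures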; details: S. cerevisiae CLN2oe strain, stronger effect = higher value
# Procedure, shortened: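 Read-out: yeast growth inhibition, expressed relative to vehicle-only controls. The strain bears an engineered cell-cycle alteration.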
# [10] = NCI Yeast Anticancer Drug Screen. Data for the cln2 rad14 strain (AID 165);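 note: 0% = growth equal to vehicle treated cultures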; details: S. cerevisiae cln2 rad14 strain, stronger effect = higher value
# Procedure, shortened: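 cln2 rad14 yeast strain; compound exposure; growth inhibition read vs vehicle controls.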
# [11] = NCI Yeast Anticancer Drug Screen. Data for the bub3 strain (AID 167); details: S. cerevisiae bub3 mutant strain, stronger effect = higher value
# Procedure, shortened: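 Mutant yeast screening strain plus compound; vehicle-treated cultures serve as the 0% inhibition reference.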
# [12] = NCI Yeast Anticancer Drug Screen. Data for the wt2 strain (AID 169); details: S. cerevisiae wt2 strain growth inhibition, stronger effect = higher value
# Procedure, shortened: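 Read-out: growth inhibition versus vehicle-treated control cultures after compound exposure of the yeast strain.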
# [13] = NCI Yeast Anticancer Drug Screen. Data for the mlh1 strain (AID 171);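 note: 0% = growth of vehicle-treated control cultures of the same strain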; details: S. cerevisiae mlh1 strain growth inhibition, stronger effect = higher value
# Procedure, shortened: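 Read-out: growth inhibition versus vehicle controls. Strain: engineered yeast with a defined DNA repair or cell cycle defect, compound-treated.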
# [14] = NCI Yeast Anticancer Drug Screen. Data for the sgs1 strain (AID 173);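 note: 0% = growth of vehicle-only control cultures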; details: S. cerevisiae sgs1 mutant, stronger effect = higher value
# Procedure, shortened: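 Read-out: yeast growth inhibition relative to vehicle controls, following compound exposure of a strain with a defined DNA repair/cell cycle alteration.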
# [15] = NCI Yeast Anticancer Drug Screen. Data for the mlh1 rad18 strain (AID 175); details: S. cerevisiae mlh1 rad18 strain growth inhibition, stronger effect = higher value
# Procedure, shortened: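 Yeast w/ defined DNA-repair lesions; compound exposure; growth vs vehicle controls → % inhibition.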
# [16] = NCI Yeast Anticancer Drug Screen. Data for the rad18 strain (AID 177); details: S. cerevisiae rad18 mutant growth inhibition, stronger effect = higher value
# Procedure, shortened: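 Readout: growth inhibition vs vehicle controls. Cells: genetically altered yeast strain, DNA repair defect.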
# [17] = at 5.0 µM (retest, dose inferred, filed as 0.5)
# [18] = at 50.0 µM (retest, dose inferred, filed as 5.0)
compound,measurement,setting,value
c1c[nH]c(CN2CCN(Cc3ncc[nH]3)CC2)n1,growth inhibition,[1]; at 1.2 µM,0%
same,growth inhibition,[1]; at 3.7 µM,72% (active)
same,growth inhibition,[1]; at 11.0 µM,96% (active)
same,growth inhibition,[1]; at 33.0 µM,97% (active)
same,growth inhibition,[1]; at 100.0 µM,98% (active)
same,growth inhibition,[2]; at 1.2 µM,-1%
same,growth inhibition,[2]; at 3.7 µM,7%
same,growth inhibition,[2]; at 11.0 µM,97% (active)
same,growth inhibition,[2]; at 33.0 µM,98% (active)
same,growth inhibition,[2]; at 100.0 µM,99% (active)
same,growth inhibition,[3]; at 1.2 µM,-3%
same,growth inhibition,[3]; at 3.7 µM,3%
same,growth inhibition,[3]; at 11.0 µM,92% (active)
same,growth inhibition,[3]; at 33.0 µM,97% (active)
same,growth inhibition,[3]; at 100.0 µM,98% (active)
same,growth inhibition,[4]; at 1.2 µM,-6%
same,growth inhibition,[4]; at 3.7 µM,2%
same,growth inhibition,[4]; at 11.0 µM,96% (active)
same,growth inhibition,[4]; at 33.0 µM,97% (active)
same,growth inhibition,[4]; at 100.0 µM,99% (active)
same,growth inhibition,[5]; at 1.2 µM,4%
same,growth inhibition,[5]; at 3.7 µM,93% (active)
same,growth inhibition,[5]; [17],89% (active)
same,growth inhibition,[5]; at 11.0 µM,97% (active)
same,growth inhibition,[5]; at 33.0 µM,97% (active)
same,growth inhibition,[5]; [18],99% (active)
same,growth inhibition,[5]; at 50.0 µM,97.4% (active)
same,growth inhibition,[5]; at 100.0 µM,98% (active)
same,growth inhibition,[6]; at 1.2 µM,-5%
same,growth inhibition,[6]; at 3.7 µM,-1%
same,growth inhibition,[6]; [17],26%
same,growth inhibition,[6]; at 11.0 µM,94% (active)
same,growth inhibition,[6]; at 33.0 µM,98% (active)
same,growth inhibition,[6]; [18],98% (active)
same,growth inhibition,[6]; at 50.0 µM,97.7% (active)
same,growth inhibition,[6]; at 100.0 µM,98% (active)
same,growth inhibition,[7]; at 1.2 µM,-4%
same,growth inhibition,[7]; at 3.7 µM,18%
same,growth inhibition,[7]; at 11.0 µM,95% (active)
same,growth inhibition,[7]; at 33.0 µM,98% (active)
same,growth inhibition,[7]; at 100.0 µM,99% (active)
same,growth inhibition,[8]; [17],34%
same,growth inhibition,[8]; [18],99% (active)
same,growth inhibition,[8]; at 50.0 µM,98.5% (active)
same,growth inhibition,[9]; at 1.2 µM,-3%
same,growth inhibition,[9]; at 3.7 µM,12%
same,growth inhibition,[9]; at 11.0 µM,96% (active)
same,growth inhibition,[9]; at 33.0 µM,98% (active)
same,growth inhibition,[9]; at 100.0 µM,98% (active)
same,growth inhibition,[10]; [17],-69%
same,growth inhibition,[10]; [18],99% (active)
same,growth inhibition,[10]; at 50.0 µM,98.7% (active)
same,growth inhibition,[11]; at 1.2 µM,-6%
same,growth inhibition,[11]; at 3.7 µM,27%
same,growth inhibition,[11]; [17],1%
same,growth inhibition,[11]; at 11.0 µM,97% (active)
same,growth inhibition,[11]; at 33.0 µM,97% (active)
same,growth inhibition,[11]; [18],99% (active)
same,growth inhibition,[11]; at 50.0 µM,97.8% (active)
same,growth inhibition,[11]; at 100.0 µM,98% (active)
same,growth inhibition,[12]; at 1.2 µM,-1%
same,growth inhibition,[12]; at 3.7 µM,54%
same,growth inhibition,[12]; at 11.0 µM,98% (active)
same,growth inhibition,[12]; at 33.0 µM,99% (active)
same,growth inhibition,[12]; at 100.0 µM,99% (active)
same,growth inhibition,[13]; at 1.2 µM,-5%
same,growth inhibition,[13]; at 3.7 µM,37%
same,growth inhibition,[13]; at 11.0 µM,97% (active)
same,growth inhibition,[13]; at 33.0 µM,98% (active)
same,growth inhibition,[13]; at 100.0 µM,99% (active)
same,growth inhibition,[14]; at 1.2 µM,-2%
same,growth inhibition,[14]; at 3.7 µM,17%
same,growth inhibition,[14]; at 11.0 µM,96% (active)
same,growth inhibition,[14]; at 33.0 µM,98% (active)
same,growth inhibition,[14]; at 100.0 µM,99% (active)
same,growth inhibition,[15]; [17],46%
same,growth inhibition,[15]; [18],98% (active)
same,growth inhibition,[15]; at 50.0 µM,98% (active)
same,growth inhibition,[16]; at 1.2 µM,0%
same,growth inhibition,[16]; at 3.7 µM,64%
same,growth inhibition,[16]; at 11.0 µM,96% (active)
same,growth inhibition,[16]; at 33.0 µM,98% (active)
same,growth inhibition,[16]; at 100.0 µM,98% (active)
O=S(=O)(c1cccc(C(F)(F)F)c1)N1c2ccccc2-n2cccc2C1c1cccnc1 (stereo not drawn),growth inhibition,[1]; at 1.2 µM,-23%
same,growth inhibition,[1]; at 3.7 µM,7%
same,growth inhibition,[1]; at 11.0 µM,87% (active)
same,growth inhibition,[1]; at 33.0 µM,95% (active)
same,growth inhibition,[1]; at 100.0 µM,91% (active)
same,growth inhibition,[2]; at 1.2 µM,-22%
same,growth inhibition,[2]; at 3.7 µM,-8%
same,growth inhibition,[2]; at 11.0 µM,55%
same,growth inhibition,[2]; at 33.0 µM,92% (active)
same,growth inhibition,[2]; at 100.0 µM,89% (active)
same,growth inhibition,[3]; at 1.2 µM,-73%
same,growth inhibition,[3]; at 3.7 µM,-45%
same,growth inhibition,[3]; at 11.0 µM,-54%
same,growth inhibition,[3]; at 33.0 µM,-57%
same,growth inhibition,[3]; at 100.0 µM,-46%
same,growth inhibition,[4]; at 1.2 µM,-43%
same,growth inhibition,[4]; at 3.7 µM,-16%
same,growth inhibition,[4]; at 11.0 µM,78% (active)
same,growth inhibition,[4]; at 33.0 µM,94% (active)
same,growth inhibition,[4]; at 100.0 µM,92% (active)
same,growth inhibition,[5]; at 1.2 µM,-15%
same,growth inhibition,[5]; at 3.7 µM,5%
same,growth inhibition,[5]; [17],27%
same,growth inhibition,[5]; at 11.0 µM,85% (active)
same,growth inhibition,[5]; at 33.0 µM,92% (active)
same,growth inhibition,[5]; [18],96% (active)
same,growth inhibition,[5]; at 50.0 µM,90.5% (active)
same,growth inhibition,[5]; at 100.0 µM,87% (active)
same,growth inhibition,[6]; at 1.2 µM,-59%
same,growth inhibition,[6]; at 3.7 µM,-32%
